From PubChem BioAssay (NCATS)
Results filed as inconclusive are left out. A call without a number means that no potency is given here. Active and inactive are the calls of the source. Calls follow the shape of the full dose curve.

What was measured:
[1] = Primary qHTS for Huh7 cytotoxicity: counterscreen for inhibitors of MERS-S pseudotyped particle cell entry (AID 1479147)
[2] = Primary qHTS for Vero E6 cytotoxicity: counterscreen for inhibitors of SARS-S pseudo-typed particle cell entry (AID 1479150); also: potency is read from the fitted curve at half-maximal effect
[3] = Primary qHTS for inhibitors of MERS-S pseudo-typed particle cell entry (AID 1479149); also: nearly all actives have a fitted effect of over 60% in size; also: potency is read from the fitted curve at half-maximal effect

Structure (SMILES) | Potency [1] | Potency [2] | Potency [3]
CCCN(CCC)C(=O)C(CCC(=O)OCCCN1CCN(CCOC(=O)Cc2c(C)n(C(=O)c3ccc(Cl)cc3)c3ccc(OC)cc23)CC1)NC(=O)c1ccccc1 (configuration not stated) | inactive | inactive | –
C[C@@H](CN(C)C)CN1c2ccccc2Sc2ccccc21 | inactive | inactive | –
CC(=O)c1ccc2c(c1)N(CCCN(C)C)c1ccccc1S2 | inactive | inactive | –
CC(=O)c1ccc2c(c1)N(CCCN1CCC(CCO)CC1)c1ccccc1S2 | inactive | inactive | –
CC1(C)CCC(C)(C)c2cc(NC(=O)c3ccc(C(=O)O)cc3)ccc21 | inactive | inactive | –
CC(C(O)c1ccccc1)N(C)CCOC(c1ccccc1)c1ccccc1 (configuration not stated) | – | inactive | 22.4 µM (active)
CCCCOc1ccc(C(=O)CCN2CCCCC2)cc1 | – | inactive | –
COc1ccc2cc1Oc1ccc(cc1)C[C@H]1c3c(cc4c(c3Oc3cc5c(cc3OC)CCN(C)[C@@H]5C2)OCO4)CCN1C | – | – | 3.55 µM (active)
COc1ccc(CCN2CCC(Nc3nc4ccccc4n3Cc3ccc(F)cc3)CC2)cc1 | – | – | 12.6 µM (active)
O=C(Oc1cccc2cccnc12)c1ccccc1 | – | 5.62 µM (active) | 12.6 µM (active)
O=C1NCCN1CCN1CCC(c2cn(-c3ccc(F)cc3)c3ccc(Cl)cc23)CC1 | – | – | 8.91 µM (active)
CO[C@@H]1[C@@H](O[C@@H]2O[C@H](C)[C@@H](O[C@H]3C[C@@](C)(O)[C@@H](O)[C@H](C)O3)[C@H](N(C)C)[C@H]2O)[C@@H](CC=O)C[C@@H](C)[C@@H](O[C@@H]2CC[C@H](N(C)C)[C@@H](C)O2)/C=C/C=C/C[C@@H](C)OC(=O)C[C@H]1OC(C)=O | inactive | inactive | –
CN1CCCN(C(c2ccccc2)c2ccc(Cl)cc2)CC1 (configuration not stated) | – | inactive | –
Cc1ccc2nc(N)[nH]c(=O)c2c1Sc1ccncc1 | – | inactive | –
O=C(CCCN1CCC(O)(c2ccc(Br)cc2)CC1)c1ccc(F)cc1 | – | inactive | –
CN1CCCC(n2nc(Cc3ccc(Cl)cc3)c3ccccc3c2=O)CC1 (configuration not stated) | – | inactive | –
CCC(C)(C)c1ccc(CC(C)CN2C[C@@H](C)O[C@@H](C)C2)cc1 (some centres not stated) | – | inactive | –
CCCCC1C(=O)N(c2ccccc2)N(c2ccc(O)cc2)C1=O (configuration not stated) | – | 22.4 µM (active) | –
CCC(=O)c1ccc2c(c1)N(CCCN(C)C)c1ccccc1S2 | – | inactive | –

Structure (SMILES) | Potency [1] | Potency [2] | Potency [3]
O=c1c(-c2ccccc2)c1-c1ccccc1 | – | inactive | –
CC(=O)O[C@]1(C(C)=O)CC[C@H]2[C@@H]3C=C(Cl)C4=CC(=O)CC[C@]4(C)[C@H]3CC[C@@]21C | inactive | inactive | –
C=C1C(=C/C=C2\CCC[C@]3(C)[C@@H]([C@H](C)/C=C/[C@@H](O)C4CC4)CC[C@@H]23)C[C@@H](O)C[C@@H]1O | inactive | inactive | –
CN1CCC(OC(c2ccccc2)c2ccccc2)CC1 | inactive | inactive | –
CCCCN(CCCC)CCC(O)c1cc2c(Cl)cc(Cl)cc2c2cc(C(F)(F)F)ccc12 (configuration not stated) | inactive | inactive | –
CN(C)CCOC1=Cc2ccccc2Sc2ccc(Cl)cc21 | inactive | inactive | –
O=C(Nc1ccccc1)OCC(CN1CCCCC1)OC(=O)Nc1ccccc1 (configuration not stated) | inactive | inactive | –
O=C1NC2CCCCN2C12CCN(CCCN1c3ccccc3CCc3ccc(Cl)cc31)CC2 (configuration not stated) | – | inactive | 12.6 µM (active)
O=C(CCC1CCN(Cc2ccccc2)CC1)c1ccc2c(c1)NCCCC2 | – | inactive | –
COc1cc(N)c(Cl)cc1C(=O)NC1CCN(CCCOc2ccc(F)cc2)CC1OC (configuration not stated) | – | inactive | –
COc1cc(N)c(Cl)cc1C(=O)NC1CCN(Cc2ccccc2)CC1 | inactive | inactive | –
CN(C(=O)CN(CCO)CC(=O)N(C)C(C)(C)Cc1ccccc1)C(C)(C)Cc1ccccc1 | – | inactive | –
NC(N)=N/N=C/c1c(Cl)cccc1Cl | – | inactive | –
CCCCCCCCCCCCCCCC[N+](C)(C)CCN(Cc1ccc(OC)cc1)c1ncccn1 | – | – | 10 µM (active)
CC(C)OC(=O)C(C(=O)OC(C)C)=C1SC=CS1 | – | inactive | inactive
COc1ccc(CN2CCN(C(c3ccc(F)cc3)c3ccc(F)cc3)CC2)c(OC)c1OC | inactive | inactive | –
NC(=O)C1(N2CCCCC2)CCN(CCCN2c3ccccc3CCc3ccc(Cl)cc32)CC1 | – | – | 12.6 µM (active)
CC(C)COCC(CN(Cc1ccccc1)c1ccccc1)N1CCCC1 (configuration not stated) | – | inactive | 8.91 µM (active)
CC1=CC(=O)c2ccccc2C1=O | – | inactive | –
